# Reference: PubChem BioAssay (NCATS)
# “And” between values parts separate entries of the source, which are not always exact repeats. Identical values can stand only once. Inconclusive results are not listed. The source made the active and inactive calls. Unless noted, calls come from the whole dose curve; as a rule, active = well fitted curve in the direction sought with a large enough effect; inconclusive = small, poorly fitted or top-dose-only effect, or another doubt; inactive = no such curve, though single readings can be large; an effect the other way counts as inactive or inconclusive. Peptide text beside a SMILES is read from it.
# What was measured:
# [1] = Cytotoxicity counterscreen for NFkB agonists and antagonists (AID 624476); note: potency is the fitted concentration of half-maximal effect
# [2] = qHTS Assay for Identification of Small Molecule Agonists for NFkB Signaling Pathway. (AID 624478);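 note: compounds tested together with TNF alpha at its EC50 of 10 pM; 0% is about no effect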
# Outline: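 Cells carrying an NFkB response element-driven beta-lactamase gene are co-treated with compound and 10 pM TNF alpha for 5 h, and reporter activity is then read as 460 and 530 nm fluorescence.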
# [3] = Cell Proliferation Assay against the TMD8 Cell Line (AID 651645); conditions: TMD8 DLBCL cell line proliferation/viability; at 46.1 µM (top of the series) unless noted;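 note: cells exposed to compound for 48 h before reading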
# Outline: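 Seed log-phase TMD8 cells in RPMI containing 5% FBS, add compounds at once, incubate 48 hours at 37C. Equilibrate to room temperature, add CellTiter-Glo, read luminescence after 15 minutes and express relative to DMSO and bortezomib controls.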
# [4] = Cell Proliferation Assay against the HBL1 Cell Line (AID 651646); conditions: HBL1 DLBCL cells; at 46.1 µM (top of the series) unless noted;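 note: cells exposed to compound for 48 h before reading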
# Outline: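 HBL1 ABC DLBCL cells, 500/well in RPMI with 5% FBS, treated for 48 h at 37C. Viability read by CellTiter-Glo luminescence, normalized to DMSO as 100% and 9.2 uM bortezomib as 0%.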
# [5] = qHTS Assay for Identification of Small Molecule Antagonists for NFkB Signaling Pathway. (AID 624479; calls by dose curve;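 note: pathway stimulated with TNF alpha; % is set by controls: 0 for no effect and ±100 for the full control effect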)
# [6] = Cell Proliferation Assay against the TMD8 Cell Line (Caspase readout at 16 hrs) (AID 651712)
# Outline: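 TMD8 cells in RPMI with 5% FBS were treated with compound for 16 h at 37 C, then caspase 3/7 activation was read by Caspase-Glo luminescence. Percent activity was scaled to DMSO (0%) and 9.2 uM bortezomib final (100%).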
# [7] = Cell Proliferation Assay against the TMD8 Cell Line (Caspase readout at 8 hrs) (AID 651713)
# Outline: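 Percent activity derived from Caspase-Glo signal, DMSO set to 0% and bortezomib (9.2 uM final) to 100%. TMD8 cells were exposed to compound for 8 h in RPMI with 5% FBS.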
# [8] = molecular target: Tyrosine-protein kinase Yes (Homo sapiens) (UniProt P07947); assay: qHTS for small molecule inhibitors of Yes1 kinase: Primary Screen (AID 686947); note: nearly all actives have a fitted effect of over 60% in size; note: potency is the fitted concentration of half-maximal effect
# Sequence of Tyrosine-protein kinase Yes (Homo sapiens) (P07947 whole entry, looked up): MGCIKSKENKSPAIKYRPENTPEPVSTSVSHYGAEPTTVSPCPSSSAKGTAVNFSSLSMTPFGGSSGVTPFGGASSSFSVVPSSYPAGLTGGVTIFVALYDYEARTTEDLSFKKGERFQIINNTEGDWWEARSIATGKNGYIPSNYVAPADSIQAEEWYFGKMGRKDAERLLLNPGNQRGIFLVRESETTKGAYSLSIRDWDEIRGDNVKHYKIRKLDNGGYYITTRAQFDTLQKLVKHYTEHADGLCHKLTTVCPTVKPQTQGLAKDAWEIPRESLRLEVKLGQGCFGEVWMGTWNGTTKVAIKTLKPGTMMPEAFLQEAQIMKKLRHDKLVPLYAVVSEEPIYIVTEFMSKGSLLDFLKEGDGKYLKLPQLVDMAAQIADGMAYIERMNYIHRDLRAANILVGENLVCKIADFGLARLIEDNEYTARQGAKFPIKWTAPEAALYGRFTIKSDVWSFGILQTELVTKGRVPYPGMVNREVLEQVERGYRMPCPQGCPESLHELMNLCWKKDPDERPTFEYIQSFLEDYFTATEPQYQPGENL
# Outline: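 ADP-Glo luminescence readout; final 4 nM Yes1, 0.1 mM ATP, 0.3 mg/mL poly(E4Y), Tris pH 7.5, MgCl2, DTT, Brij-35. 20 min compound preincubation, 60 min reaction at RT. Normalized to DMSO wells with and without enzyme.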
# [9] = qHTS assay for small molecule agonists of the antioxidant response element (ARE) signaling pathway (AID 651741; active = well fitted activation curve with a large enough effect in the signal ratio; the % refers to the signal ratio; note: potency is the fitted concentration of half-maximal effect; for activation: % of control where 0% means no effect)
# Outline: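 HepG2 ARE-bla cells plated at 2,000 cells/well and incubated 5 h at 37 C/5% CO2 received 23 nL compound in DMSO. After 16 h at 37 C, LiveBLAzer B/G FRET substrate was applied for 2 h at room temperature and fluorescence read.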
# [10] = qHTS assay for small molecule activators of the p53 signaling pathway (AID 651743; active = well fitted activation curve with a large enough effect in the signal ratio, not every such curve was filed as active; the % refers to the signal ratio; note: potency is the fitted concentration of half-maximal effect; for activation: % of control where 0% means no effect); conditions: HCT-116 p53RE-bla, beta-lactamase FRET ratio, 16 h; activation: stronger effect = higher value
# Outline: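 HCT-116 p53RE-bla, 4,000 cells/well; 5 h settle; cpd/DMSO 16 h, 37 C; LiveBLAzer B/G 2 h RT; fluorescence intensity.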
# [11] = qHTS assay for small molecule activators of the nuclear factor-kappa B (NF-kB) signaling pathway (AID 651749; active = well fitted activation curve with a large enough effect in the signal ratio; the % refers to the signal ratio; note: % of control where 0% means no effect); conditions: NF-kB-bla ME-180 cells, beta-lactamase FRET ratio, 16 h; stronger effect = higher value
# Outline: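 Incubation lasted 16 hr at 37C in 5% CO2 after 23 nL compound addition to ME-180 NF-kB-bla cells. Activation appears as beta-lactamase-mediated FRET loss.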
# [12] = molecular target: Tumor necrosis factor (Homo sapiens) (UniProt P01375); assay: qHTS assay to identify small molecules that stimulate Tumor Necrosis Factor-alpha (TNF-alpha) secretion (AID 651757; active = well fitted curve in the direction sought with a large enough effect in the signal ratio; the % refers to the signal ratio; note: 0% is about no effect)
# Sequence of Tumor necrosis factor (Homo sapiens) (P01375 whole entry, looked up): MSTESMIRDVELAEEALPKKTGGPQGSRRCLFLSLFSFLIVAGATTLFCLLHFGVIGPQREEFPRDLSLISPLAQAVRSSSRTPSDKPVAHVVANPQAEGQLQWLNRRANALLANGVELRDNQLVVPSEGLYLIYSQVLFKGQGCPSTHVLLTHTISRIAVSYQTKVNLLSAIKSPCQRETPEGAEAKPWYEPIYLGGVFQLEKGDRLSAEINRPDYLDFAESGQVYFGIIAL
# Outline: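 Secreted TNF-alpha from compound-treated THP-1 cells (17 hrs, 37 C) was quantified with a homogeneous time-resolved fluorescence antibody assay.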
# [13] = qHTS assay to identify small molecules that stimulate interleukin-8 (IL-8) secretion (AID 651758; active = well fitted activation curve with a large enough effect in the signal ratio; the % refers to the signal ratio; note: 0% is about no effect)
# Outline: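 THP-1 cells (2000/well) exposed to compound 16 h at 37 C; secreted IL-8 then detected by HTRF with cryptate- and XL665-labelled anti-IL-8 antibody pair after 1-3 h at room temperature.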
# [14] = qHTS assay for environmental chemicals that activate the Aryl hydrocarbon Receptor (AhR) signaling pathway (AID 651777); conditions: 1A2-DRE human hepatoma cells, luciferase, 24 h; activation: stronger effect = higher value; note: % of control where 0% means no effect; nearly all actives have a fitted effect of over 15% in size
# Outline: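 Measured luciferase activity, read 30 min after One-Glo addition at room temperature, from human hepatoma cells bearing a dioxin response element–CYP1A2 promoter reporter and exposed to compound for 24 hr at 37 C.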
# [15] = molecular target: Peroxisome proliferator-activated receptor alpha (Homo sapiens) (UniProt Q07869); assay: qHTS assay for small molecule agonists of the peroxisome proliferator-activated receptor alpha (PPARalpha) signaling pathway (AID 651778); conditions: PathHunter PPARalpha complementation, chemiluminescence, 6 h; stronger effect = higher value; note: % of control where 0% means no effect
# Sequence of Peroxisome proliferator-activated receptor alpha (Homo sapiens) (Q07869 whole entry, looked up, the tested form may be a part): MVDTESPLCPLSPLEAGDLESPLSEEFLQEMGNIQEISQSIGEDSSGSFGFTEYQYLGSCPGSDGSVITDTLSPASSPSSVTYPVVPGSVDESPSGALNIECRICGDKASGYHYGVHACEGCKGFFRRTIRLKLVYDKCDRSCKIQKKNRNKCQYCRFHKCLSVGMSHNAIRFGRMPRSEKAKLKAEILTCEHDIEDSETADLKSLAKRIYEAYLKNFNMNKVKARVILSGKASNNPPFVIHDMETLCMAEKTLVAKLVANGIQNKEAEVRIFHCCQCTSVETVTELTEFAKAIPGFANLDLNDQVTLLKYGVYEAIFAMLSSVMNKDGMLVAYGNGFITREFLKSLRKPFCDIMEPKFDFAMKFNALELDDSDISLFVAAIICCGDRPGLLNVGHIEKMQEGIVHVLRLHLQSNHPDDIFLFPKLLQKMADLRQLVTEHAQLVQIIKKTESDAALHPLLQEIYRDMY
# Outline: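 Enzyme-fragment complementation assay in which ligand-bound PPARalpha translocates and forms an active enzyme that generates chemiluminescence. Cells were plated overnight, exposed to compound for 6 hr at 37 C, and then given detection reagent for 60 min at room temperature.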
# [16] = molecular target: Nuclear receptor ROR-gamma (Homo sapiens) (UniProt P51449); assay: qHTS assay for small molecule antagonists of the retinoid-related orphan receptor gamma (ROR-gamma) signaling pathway (AID 651802);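 note: CHO cells with doxycycline-induced ROR-gamma expression; luciferase reporter luminescence driven by ROR response element; % is set by controls: 0 for no effect and ±100 for the full control effect; nearly all actives have a fitted effect of over 60% in size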
# Sequence of Nuclear receptor ROR-gamma (Homo sapiens) (P51449 whole entry, looked up): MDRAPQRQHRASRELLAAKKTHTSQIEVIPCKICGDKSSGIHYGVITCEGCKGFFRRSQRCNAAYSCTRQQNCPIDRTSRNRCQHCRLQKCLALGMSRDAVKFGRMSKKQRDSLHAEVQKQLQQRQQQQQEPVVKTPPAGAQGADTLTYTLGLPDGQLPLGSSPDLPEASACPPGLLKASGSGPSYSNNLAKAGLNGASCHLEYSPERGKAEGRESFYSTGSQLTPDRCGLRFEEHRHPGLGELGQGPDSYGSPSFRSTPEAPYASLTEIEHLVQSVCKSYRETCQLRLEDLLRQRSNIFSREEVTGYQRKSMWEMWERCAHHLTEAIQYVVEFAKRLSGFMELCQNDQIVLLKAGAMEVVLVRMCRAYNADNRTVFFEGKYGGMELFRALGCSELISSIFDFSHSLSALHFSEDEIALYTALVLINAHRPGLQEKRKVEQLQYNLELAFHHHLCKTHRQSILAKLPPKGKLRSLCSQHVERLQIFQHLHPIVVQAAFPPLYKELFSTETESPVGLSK
# Outline: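 Antagonism is scored as a fall in luminescence from a RORE-luciferase reporter in CHO cells expressing ROR under a TET-inducible promoter, measured 16hr after doxycycline induction in the presence of compound.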
smiles,measurement,setting,value
CC(C)c1ccc2c(c1)c(SC(C)(C)C)c(CC(C)(C)C(=O)O)n2Cc1ccc(Cl)cc1,Potency,[1],8.33 µM (active)
same,outcome,[2],inactive
same,viability (% of control),[3],9.44%
same,"viability, percent of control",[4],8.87%
CCOC(=O)C(C)Oc1cccc2c(=O)n(CC(=O)Nc3ccc4c(c3)OCCO4)ccc12 (configuration not stated),Potency,[1],inactive
same,outcome,[2],inactive
same,Potency,[5],inactive
same,viability (% of control),[3],109%
same,"viability, percent of control",[4],108%
same,Potency,[6],inactive
same,Potency,[7],inactive
same,Potency,[8],inactive
CC1(C)NC(=O)N(c2ccc([N+](=O)[O-])c(C(F)(F)F)c2)C1=O,Potency,[9],54.5 µM (active)
same,activation,[10],15.1% (inactive)
O=c1c(O)c(-c2ccc(O)cc2O)oc2cc(O)cc(O)c12,activation,[10],-1.48% (inactive)
Cc1cc(O)c2c(c1)C(=O)c1cc(O)cc(O)c1C2=O,activation,[11],0.85% (inactive) and -1.63% (inactive)
Oc1ccc(-c2nc(-c3ccc(F)cc3)c(-c3ccncc3)[nH]2)cc1,Potency,[8],17.3 µM (active)
COC(=O)[C@H](Cc1ccccc1)NC(=O)[C@@H](N)CC(=O)O (H-Asp-Phe-OMe),Potency,[9],inactive
same,activation,[10],0.335% (inactive) and -1.33% (inactive)
same,activation,[11],-1.39% (inactive) and -0.748% (inactive)
same,Potency,[12],inactive
same,outcome,[13],inactive
same,activation,[14],-1.45% (inactive) and -0.834% (inactive)
same,max response,[15],-1.47% (inactive) and -4.11% (inactive)
same,outcome,[16],inactive
Nc1nc(Cl)nc2c1ncn2[C@H]1C[C@H](O)[C@@H](CO)O1,Potency,[1],27 µM (active)
same,outcome,[2],inactive
same,Potency,[5],inactive
same,viability (% of control),[3],-0.421% [at 92.2 µM]
same,Potency,[6],inactive
same,Potency,[10],501 nM (active)
same,activation,[11],0.321% (inactive)
same,activation,[14],1.52% (inactive)
same,max response,[15],-0.979% (inactive)
same,Potency,[8],79.3 µM (active)
COc1cc(OC)c(C(=O)CCCN2CCCC2)c(OC)c1,Potency,[9],inactive
same,activation,[10],-0.273% (inactive)
same,activation,[11],-0.152% (inactive)
same,activation,[14],-1.93% (inactive)
same,max response,[15],-0.755% (inactive)
CCCc1cc(=O)[nH]c(=S)[nH]1,Potency,[9],inactive
same,activation,[10],0.119% (inactive) and 0.547% (inactive)
same,Potency,[12],inactive
same,activation,[14],0.594% (inactive) and 1.79% (inactive)
same,max response,[15],-4.59% (inactive) and -0.354% (inactive)
same,outcome,[16],inactive
COc1cc(Nc2c(C#N)cnc3cc(OCCCN4CCN(C)CC4)c(OC)cc23)c(Cl)cc1Cl,outcome,[2],inactive
same,viability (% of control),[3],4.66%
same,"viability, percent of control",[4],5.95%
same,Potency,[6],inactive
S=c1nc[nH]c2nc[nH]c12,outcome,[2],inactive
same,Potency,[5],inactive
same,viability (% of control),[3],39.5% [at 92.2 µM]
same,"viability, percent of control",[4],54.4% [at 92.2 µM]
same,Potency,[6],inactive
same,Potency,[7],inactive
same,Potency,[8],inactive
